# Assay results reported in article PMC4336329 (PLoS ONE, 2015).
# The whole screen tested about 310,000 compounds, of which about 14,000 (4.5%) showed an effect of 50% or more. The effect is printed as a negative number. For the sample, strong results were picked, then their nearest neighbours and some compounds at random.
# Molecular target: human ether-à-go-go-related gene (hERG) potassium channel (human, UniProt Q12809)
# Test: primary screen, population patch clamp on CHO cells stably expressing hERG; higher = less effect of the substance
# 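Also: peak tail current of the secondary pulse compared with the same well before compound.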
# Sequence of human ether-à-go-go-related gene (hERG) potassium channel (Q12809 whole entry, looked up): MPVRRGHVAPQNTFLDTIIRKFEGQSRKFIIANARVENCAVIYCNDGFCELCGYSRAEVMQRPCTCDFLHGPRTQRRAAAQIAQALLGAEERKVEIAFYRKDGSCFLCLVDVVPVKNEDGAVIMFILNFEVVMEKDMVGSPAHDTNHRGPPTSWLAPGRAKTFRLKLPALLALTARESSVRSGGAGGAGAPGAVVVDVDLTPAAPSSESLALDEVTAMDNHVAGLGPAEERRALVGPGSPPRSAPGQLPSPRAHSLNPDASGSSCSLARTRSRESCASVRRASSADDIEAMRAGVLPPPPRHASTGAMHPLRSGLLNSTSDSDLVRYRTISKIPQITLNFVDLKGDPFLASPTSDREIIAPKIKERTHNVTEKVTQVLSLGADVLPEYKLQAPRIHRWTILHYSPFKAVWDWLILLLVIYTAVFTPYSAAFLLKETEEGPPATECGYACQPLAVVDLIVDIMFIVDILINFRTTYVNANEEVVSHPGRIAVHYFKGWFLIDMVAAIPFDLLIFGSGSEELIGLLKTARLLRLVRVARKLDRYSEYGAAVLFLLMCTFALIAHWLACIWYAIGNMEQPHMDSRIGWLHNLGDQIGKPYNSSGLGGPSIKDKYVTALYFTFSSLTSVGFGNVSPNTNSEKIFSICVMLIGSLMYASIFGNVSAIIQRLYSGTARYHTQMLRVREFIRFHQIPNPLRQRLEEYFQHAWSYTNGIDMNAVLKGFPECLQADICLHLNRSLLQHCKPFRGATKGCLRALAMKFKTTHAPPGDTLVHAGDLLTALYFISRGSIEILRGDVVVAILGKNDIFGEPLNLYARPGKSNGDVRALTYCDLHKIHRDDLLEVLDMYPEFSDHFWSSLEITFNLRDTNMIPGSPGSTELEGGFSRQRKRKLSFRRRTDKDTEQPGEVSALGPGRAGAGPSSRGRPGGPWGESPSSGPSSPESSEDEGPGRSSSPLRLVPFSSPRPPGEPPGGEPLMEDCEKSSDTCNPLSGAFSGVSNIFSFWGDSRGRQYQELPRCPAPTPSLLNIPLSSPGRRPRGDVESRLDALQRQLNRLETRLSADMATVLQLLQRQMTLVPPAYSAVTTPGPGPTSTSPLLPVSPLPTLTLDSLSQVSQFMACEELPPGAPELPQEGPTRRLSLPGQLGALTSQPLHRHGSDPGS
row,Structure (SMILES),"hERG current change (%, negative = inhibition) at 10uM"
1,COCc1ccc(CN2CCCC(CCC(=O)NCc3ccc(C)o3)C2)o1 (stereo not shown),-16.7%
2,Cc1sc(NC(=S)NC(=O)c2ccc(C(C)(C)C)cc2)c(C#N)c1C,6.48%
3,Brc1nc(-c2ccccc2)nc(-c2ccccc2)c1Br,-5.38%
4,Cc1cc(C)cc(C(=O)NCC(=O)OCC(=O)c2cc(C)n(CC(F)(F)F)c2C)c1,1.83%
5,O=C(Nc1ccc(Br)cc1)C1CCN(C(=O)c2ccc(F)cc2)CC1,-61.9%
6,O=C(NCC1CCCO1)c1ccc(COc2ccc(Cl)cc2)cc1 (stereo not shown),-11.9%
7,O=C(c1ccc(OC2CCN(Cc3ccccn3)CC2)cc1)N1CCCCCC1,-14.9%
8,CCOC(=O)N1CCC(N2C(=O)c3ccccc3C2Nc2ccccc2C)CC1 (stereo not shown),-46.5%
9,O=C(Nc1c(C(=O)N2CCN(c3ccccn3)CC2)oc2ccccc12)c1cccc([N+](=O)[O-])c1,-48.8%
10,CCCCCCCNC(=O)C1(CC2CC(c3cccc(Br)c3)=NO2)CCN(C(=O)c2ccccc2)CC1 (stereo not shown),-71%
11,O=C(O)C(=O)O.O=S(=O)(c1ccc(Cl)cc1)N1CCN(Cc2ccncc2)CC1,-51.5%
12,CNC(=O)CSc1nccn1Cc1ccc(Cl)cc1,-64.9%
13,CCOC(=O)C1CCN(C(=S)NC2CCCC2)CC1,0.997%
14,Cc1ccc(CN2CCN(Cc3cn[nH]c3C3CCCCC3)CC2CCO)cc1 (stereo not shown),-62.9%
15,Cc1cccc(N(CC(=O)NCCSCc2ccccc2)S(C)(=O)=O)c1,26.5%
16,NC(=O)C1CCN(C(=O)CCSCc2ccc(Cl)c(Cl)c2)CC1,-13.3%
17,COc1cc2c(cc1NC(=O)c1cccc([N+](=O)[O-])c1)oc1ccccc12,1.9%
18,CCCc1c(C)c(C#N)c2nc3ccccc3n2c1NCCCN1CCOCC1,-44%
19,Cc1ccccc1-n1ncc2c1CC(C)(C)CC2NC(=O)CSc1ccncc1 (stereo not shown),-8.26%
20,O=C(O)c1ccccc1C(=O)c1ccc(-c2ccccc2)cc1,17.2%
21,CCOC(=O)Cc1csc(NC(=O)Cc2ccc(Cl)cc2)n1,-15.1%
22,Brc1ccc(CSc2nnc3ccccn23)cc1,-18.7%

row,Structure (SMILES),"hERG current change (%, negative = inhibition) at 10uM"
1,Cc1ccc(N2C(=O)CC(N3CCN(C4CCc5ccccc5C4)CC3)C2=O)cc1 (stereo not shown),-75.1%
2,S=C(Nc1ccccc1)Nc1ccc2cn[nH]c2c1,-14.5%
3,N#CC1(NC(=O)CSc2nnc(Nc3ccccc3F)s2)CCCC1,0.45%
4,CC1CCc2c(C(=O)NCc3ccco3)csc2C1 (stereo not shown),-8.96%
5,COc1ccc(Nc2c3c(nc4ccc(C)cc24)CCC3)cc1.Cl,-78.3%
6,Cc1ccc(Cn2nnc3c(=O)[nH]c(C4CCN(S(=O)(=O)c5ccc(F)cc5)CC4)nc32)cc1,6.62%
7,O=C(COc1ccc(S(=O)(=O)N2CCCCC2)cc1)NCc1cccnc1,3.06%
8,CCCCN=C1NN=C(c2cccc([N+](=O)[O-])c2)CS1.Cl,-4.82%
9,COc1ccc(C)cc1NC(=O)CSc1nnc(-c2ccccn2)n1Cc1ccco1,-15.8%
10,O=C(CSc1nnc(-c2ccccc2)c(-c2ccccc2)n1)NCc1ccco1,-55.5%
11,Cc1cc(C#N)c(C)n1-c1cc(S(=O)(=O)N2CCOCC2)ccc1N1CCCC1,-14.3%
12,COC(CN1CCc2c(C)nc3c(C#N)cnn3c21)OC,5.84%
13,CCNC(=O)C(=O)Nc1ccc([N+](=O)[O-])cc1,2.37%
14,Cc1cc(N2CCOCC2)nc2ccc(NC(=S)N3CCN(Cc4ccccc4)CC3)cc12,-33.6%
15,CC(C)(C)C1CCC(OCC(O)CN2CCN(c3ccccc3)CC2)CC1.Cl (stereo not shown),1.42%
16,CCc1cc2c(SCC(=O)N(C)C3CCS(=O)(=O)C3)ncnc2s1 (stereo not shown),-20.1%
17,COc1ccc(NC(=O)C2CCCO2)cc1 (stereo not shown),-0.956%
18,Cc1ccc(-n2c(SCC(=O)Nc3ccc4cn[nH]c4c3)nnc2-c2ccco2)cc1,-62.4%
19,CCOc1cc(CN2CCN(c3ccc(C(C)=O)cc3)CC2)ccc1OC,-23.5%
20,O=C1CC(N2CCN(CCc3ccccn3)CC2)C(=O)N1c1ccc(Cl)cc1 (stereo not shown),-67.4%
21,COc1ccc(C2CC(c3cccs3)=NN2C(=O)CSc2nc(=O)n3ccccc3n2)cc1 (stereo not shown),-57.5%
22,Cc1ccc(-n2c(C)cc(/C=C3/C(=O)NC(=O)N(C)C3=O)c2C)cc1,15.2%

row,Structure (SMILES),"hERG current change (%, negative = inhibition) at 10uM"
1,C=CCn1c(SC(C)C#N)nc2sc(CC)cc2c1=O (stereo not shown),-41.2%
2,CCCN(Cc1cc2ccc(C)cc2[nH]c1=O)S(=O)(=O)c1ccccc1,6.34%
3,Cc1occc1C(=O)N1CCN(c2ccc(Cl)cc2)CC1,-4.41%
4,CN(C)c1nc2c(c(=O)[nH]c(=O)n2C)n1CCCc1ccccc1,-19.1%
5,O[C@H]1c2ccccc2[C@H](Cc2cncs2)[C@@H]1Br,0.746%
6,CCOc1ccccc1NC(=O)CSc1nnc(-c2ccccc2Cl)n1Cc1ccco1,-32%
7,COc1cccc(Oc2coc3cc(OC(=O)N4CCOCC4)ccc3c2=O)c1,-4.27%
8,CC(C(=O)OCC(=O)Nc1ccc2c(c1)OCO2)N1C(=O)c2ccccc2C1=O (stereo not shown),-12.4%
9,Cc1nnc(SCC(=O)Nc2nc(-c3ccccc3)cs2)n1N,2.68%
10,CC1(C)CC(NC(=O)c2ccc3c(c2)OCO3)CC(C)(C)N1,4.65%
11,O=C(COC(=O)c1nsc(Cl)c1Cl)NC1CCCCC1,17.1%
12,COC(=O)[C@@H](NC(=O)NCCC1=CCCCC1)C(C)C,-3.29%
13,O=C(NC1CC2CCCC(C1)N2Cc1cccs1)c1ccc([N+](=O)[O-])cc1 (stereo not shown),-84.3%
14,COc1cccc(Nc2nc(-c3sc(N)nc3C)cs2)c1,-18.2%
15,CN(C)CCCNc1oc(-c2ccccc2Cl)nc1S(=O)(=O)c1ccc(F)cc1,-59.9%
16,CCCCNC(=O)c1cc2c(-c3ccc(Cl)cc3)nn(C)c2s1,-7.09%
17,CSCCC1NC(=S)N(Cc2ccccc2)C1=O (stereo not shown),16.3%
18,Cc1nc2ccc(NC(=O)Cc3cccc(F)c3)cc2s1,2.56%
19,O=C(NCCN1CCOCC1)c1ccc2c(c1)N(Cc1ccc(F)cc1)C(=O)CS2,0.414%
20,O=C(Nc1ccccc1N1CCCC1)c1ccc2c(c1)OCO2,-3.23%
21,COc1cc(C(=O)NCC(=O)NC(C)c2ccc(-n3ccnc3)cc2)cc(OC)c1OC (stereo not shown),-3.06%
22,COc1cccc(CN(C)CC(=O)NCc2ccc(C)cc2)c1.O=C(O)C(=O)O,-49.3%

row,Structure (SMILES),"hERG current change (%, negative = inhibition) at 10uM"
1,Cc1ccsc1CN(C)C(=O)CN1C(=O)NC(c2ccccc2)(c2ccccc2)C1=O,-21.5%
2,CCOC(=O)C1(CCc2ccccc2)CCN(C(=O)CN2CCOC2=O)CC1,14.6%
3,CCOc1ccc(C(=O)Nc2ccc(N3CCN(C)CC3)cc2)cc1[N+](=O)[O-],-57.3%
4,O=C(c1cc(COc2ccc(F)cc2Cl)on1)N1CCN(c2cnccn2)CC1,-46.9%
5,Cc1cc(=O)oc(C)c1C(=O)NCCCN1CCN(c2ccccc2F)CC1,-40.4%
6,CCOC(=O)c1csc(NC(=O)c2ccc(S(=O)(=O)N(C)C)cc2)n1,-20.9%
7,CCOC(=O)c1sc2nc(CSc3ccccc3)[nH]c(=O)c2c1C,3.8%
8,CN(C)CCCNCC(=O)NN(c1ccccc1)c1ccccc1.O=C(O)C(=O)O,-17.4%
9,S=c1[nH]cc(-c2ccccc2)n1-c1ccccc1Cl,9.61%
10,COc1ccc(OC)c(N(CC(=O)NCCSC2CCCCC2)S(=O)(=O)c2ccccc2)c1,16%
11,CS(=O)(=O)N1CCN(c2ccccc2NC(=O)c2ccc([N+](=O)[O-])o2)CC1,-25.2%
12,CCCC1=NN(c2ccc([N+](=O)[O-])cc2)C(=O)/C1=C\N(C)C,-7.95%
13,CC(CN1CCC(n2nccc2NC(=O)c2ccccc2Cl)CC1)c1ccccc1 (stereo not shown),-68.9%
14,CCOC(=O)N1CCN(C(=O)c2ccc(Cl)c(NC(=O)c3cccs3)c2)CC1,-54.7%
15,COc1ccc(C2c3[nH]c4ccccc4c3CCN2Cc2cccn2-c2ncccn2)cc1C (stereo not shown),-52%
16,CN(C(=O)c1cccnc1)c1nnc(-c2cccnc2)s1,14.4%
17,CCCCCc1ccc(OCCCC[n+]2ccccc2)c(CCCCC)c1.[Cl-],-66.4%
18,Cc1ccc(CN2CCSCC2)cc1,17.4%
19,CCN1CCN(CCC(=O)Nc2ccc(Br)cc2)CC1.Cl,-24.4%
20,Cc1ccc(Cn2c(=N)c(C(=O)NC3CCCC3)cc3c(=O)n4ccccc4nc32)cc1,-92.7%
21,N#Cc1c(N)oc(-c2ccco2)c1-c1ccco1,1.98%
22,C=CCn1c(-c2ccc(Cl)cc2)c[nH]c1=S,19.4%
